Assay results from PubChem BioAssay AID504770 (ICCB-Longwood Screening Facility, Harvard Medical School, 2011).
Values joined by “and” are separate entries in the source; they are usually repeats but may differ in a detail not shown here. Equal entries are not always repeated. Out of some 130,000 compounds screened, about 350 (0.27%) were called active. Rule as the data show it: active = z-score below about -2 (passing the limit was not always enough); inactive = the rest. Shown is part of a subset that was picked to be rich in actives. More than one record can exist for a structure, and the calls need not agree.

Experiment: PubChem AID 504770
Details: E. coli YBA685 rctB-dependent plasmid, OD600 growth, 3 h; stronger effect = lower value

| Structure (SMILES) | z-score |
| --- | --- |
| Cc1c(CCN)sc2nc(-c3ccc(Cl)cc3)nn12 | 0.25 (inactive) |
| CCCc1cc(=O)oc2c1c(C)nn2C | 0.15 (inactive) |
| COC(=O)c1cc2occc2n1Cc1ccc(C)cc1 | 0.3 (inactive) |
| O=C(CNC1CCCC1)Nc1ccc(N2CCCC2)cc1 | -0.15 (inactive) |
| O=C1CCCC2=C1C(c1ccccn1)C1=C(CCCC1=O)O2 | -2.45 (active) |
| O=C1CCC(C2CCC(=O)CC2)CC1 | -0.55 (inactive) |
| Cc1nn(-c2ccccc2)c(OC(=O)c2ccc(Br)o2)c1Sc1ccccc1 | 0 (inactive) |
| CCCCn1c2ccccc2c2nc3ccccc3nc21 | 0.05 (inactive) |
| O=C(CCSc1nc(-c2ccco2)cc(C(F)(F)F)n1)N1CCCC1 | 0.85 (inactive) |
| CCC(=O)N1CCc2cc(Br)cc(S(=O)(=O)NCCN3CCN(c4ccccc4F)CC3)c21 | -0.85 (inactive) |
| S=C(Nc1ccccc1)NC1CC2CCCC(C1)N2C1CC1 (configuration not stated) | -0.5 (inactive) |
| O=C(Nc1ccccc1)C1CCN(C(=O)c2cccs2)CC1 | 0.15 (inactive) |
| CC(OC(=O)C1CCN(C(=O)c2ccc(Cl)cc2)CC1)C(=O)NC1CC1 (configuration not stated) | 1.3 (inactive) |
| COc1ccc(-c2cc(C(=O)NCCCN3CCOCC3)no2)cc1 | 0.4 (inactive) |
| CC(=O)NCc1ccc(C(=O)COC(=O)c2cc(-c3ccccc3)nn2-c2ccccc2)o1 | 0.5 (inactive) |
| NC(=O)CSc1ccccc1NC(=O)c1cc(-c2cccs2)nn1-c1ccccc1 | 3.15 (inactive) |
| CCc1cccc(NS(=O)(=O)c2cc(Br)cc3c2N(C(=O)C2CC2)CC3)c1 | -2.9 (active) |
| CCOC(=O)/C(=C(/C)N1CCCC1)P(=S)(N1CCOCC1)N1CCOCC1 | -1.8 (inactive) |
| Cc1ccc(-c2nnc(NCc3ccco3)c3ccccc23)cc1C | -0.6 (inactive) |
| CCOc1ccc(/C=c2/sc3nnc(-c4ccccc4C)n3c2=O)cc1 | -0.2 (inactive) |
| CC(C(=O)O)C(C(=O)O)C(C)c1ccccc1 (configuration not stated) | -0.7 (inactive) |
| CC(C)(C)c1ccc(CNCc2ccco2)cc1 | 0.35 (inactive) |
| O=C(OCC(=O)N1CCCC1)c1ccccc1OCc1ccccc1Cl | 0.2 (inactive) |
| O=C(NCCN1CCOCC1)C1CCN(C(=O)c2cc3sccc3n2Cc2ccc(F)cc2)CC1 | -0.45 (inactive) |
| O=C(O)C(Cc1ccccc1)Nc1ncnc2sc3c(c12)CCC3 (configuration not stated) | 0.65 (inactive) |
| CC(C)CNC(=O)c1cc(-c2ccc(Br)cc2)on1 | -0.2 (inactive) |

| Structure (SMILES) | z-score |
| --- | --- |
| N#CC1(C#N)C(c2ccc(Cl)c(Cl)c2)C1(C#N)C#N | -6.85 (active) |
| Cn1nc(SCC(=O)N2c3ccccc3CCc3ccccc32)sc1=S | -0.4 (inactive) |
| O=C(CCc1ccccc1)Nc1nnc(SCC(=O)N2CCCCCC2)s1 | -0.2 (inactive) |
| COC(=O)N/N=C/c1c[n+]([O-])c2ccccc2[n+]1[O-] | -3.7 (active) |
| COc1ccc2c(CC(=O)OCc3cc(Cl)c4c(c3)OCCCO4)coc2c1 | -0.55 (inactive) |
| COc1ccc(NC(=O)c2cc(F)cc3c2OCOC3)cc1 | 1.45 (inactive) |
| O=C1c2ccc(-c3nc4ccc(Cl)cc4c(=O)o3)cc2C(=O)N1CC1CCCO1 (configuration not stated) | -0.25 (inactive) |
| O=C(CSC1=NCCS1)Nc1cc(C(F)(F)F)ccc1Cl | -0.55 (inactive) |
| N#CC1=C(N)C(C#N)(C#N)C(c2cccs2)C=C1C1CC1 (configuration not stated) | -0.95 (inactive) |
| O=C1CCCC2=C1C(c1ccccn1)Nc1ccc3ncccc3c12 (configuration not stated) | -0.55 (inactive) |
| Cc1ccccc1NC(=O)CSC(=O)c1ccccc1 | 0.6 (inactive) |
| Oc1c(Cl)cc(Cl)c(Cl)c1Cc1c(O)c(Cl)cc(Cl)c1Cl | -3.25 (active) |
| Cc1ccc(NNC(=O)C(C)(C)O)c(C)c1 | -0.15 (inactive) |
| Cc1ccccc1Oc1ccc(S(=O)(=O)N2CC(C)OC(C)C2)cc1 (configuration not stated) | 0.7 (inactive) |
| COc1ccc(NS(=O)(=O)N(C)C)cn1 | 0.3 (inactive) |
| O=C(CC(NCc1ccco1)C(=O)O)Nc1cccc(C(F)(F)F)c1 (configuration not stated) | 1.45 (inactive) |
| CCOC(=O)N1CCN(c2nc(-c3ccccc3)no2)CC1 | 0 (inactive) |
| Cc1ccccc1C(=O)Nc1ccccc1N1CCN(C)CC1 | 0.25 (inactive) |
| Cc1nc(S(=O)(=O)NCc2ccc(-c3cccs3)cc2)cn1C | -0.2 (inactive) |
| Cc1nc(/N=C(/N)NC(=O)c2ccccc2)nc2ccccc12 | 0.6 (inactive) |
| C/C=C/C(=O)Nc1ccc(N2CCN(c3ccc(C(F)(F)F)cn3)CC2)nc1 | 0.05 (inactive) |
| Cc1ccc2c(c1)c1c(n2CC(O)CN2CCCCC2)C(=O)CCC1 (configuration not stated) | -0.35 (inactive) |
| O=C1CCc2cc(S(=O)(=O)NCC3CCCO3)cc3c2N1CC3 (configuration not stated) | 0.8 (inactive) |
| CC1(C)CC(=O)c2c(SCCO)sc(C#N)c2C1 | -0.35 (inactive) |
| O=C(CSc1ccccn1)Nc1cc(C(F)(F)F)cc(C(F)(F)F)c1 | -0.4 (inactive) |
| O=C1C=CC(=O)N1c1ccc(Br)cc1 | 0.05 (inactive) |

| Structure (SMILES) | z-score |
| --- | --- |
| COC(F)(C(=O)N1CCOCC1)C(F)(F)F (configuration not stated) | -0.4 (inactive) |
| CS(=O)(=O)N1CCN=C1SCc1cccnc1 | -0.85 (inactive) |
| Cc1ccc(NC(=O)c2ccc3nc(N4CCOCC4)sc3c2)cc1 | -1.3 (inactive) |
| O=C(NC1CCCC1)c1cc(-c2ccccc2)on1 | 0.55 (inactive) |
| COc1cc(OC)c(C(=O)OCC(=O)N(C)C2CCCCC2)cc1OC | 0.65 (inactive) |
| C[N+]1(CC(O)COc2ccccc2F)CCOCC1 (configuration not stated) | 0.45 (inactive) |
| CCNCC(=O)Nc1ccc(NC(C)=O)cc1 | 0.15 (inactive) |
| COC(=O)CC1=C(C(=O)OC)C2(C(=O)N1)C(C#N)=C(N)Oc1ccccc12 (configuration not stated) | 0.45 (inactive) |
| CC(C)N1CCC(=O)N(c2ccccc2Cl)C1=O | 0.25 (inactive) |
| Cc1cc(/C=C2\C(=O)NC(=S)N(c3ccccc3F)C2=O)c(C)n1-c1ccc(Cl)c(C(=O)O)c1 | -0.8 (inactive) |
| CCCc1cc(=O)[nH]c2c1c(C)nn2-c1cccc(F)c1 | 2.25 (inactive) |
| Cc1ccc2oc(-c3ccccc3C)nc2c1 | 1.9 (inactive) |
| Cc1onc(-c2c(Cl)cccc2Cl)c1/C=N/O | -0.4 (inactive) |
| CCOC(=O)c1sc(-c2ccccc2)nc1CSc1nccn1C | 1.15 (inactive) |
| CN1/C(=C\C(=O)COC(=O)C(C)(C)C)C(C)(C)c2ccccc21 | -0.4 (inactive) |
| O=C1NN(c2ccc(Cl)c(Cl)c2)C(=O)/C1=C\C=C\c1ccccc1 | 0.25 (inactive) |
| N#CC1=CN(Cc2ccccc2)C=C(/C=N/Nc2ccc(F)cc2)C1 | -0.9 (inactive) |
| Cc1cc(C(=O)OCC(=O)N2C(C)CCCC2C)c2ccccc2n1 (configuration not stated) | 0.05 (inactive) |
| CCSc1nnc(SCC(=O)c2ccc3[nH]c(=O)[nH]c3c2)s1 | 1.6 (inactive) |
| C=CCN(C(=O)C1CCCC1)c1nc2c(s1)CCCC2 | -1.05 (inactive) |
| CC(=O)Oc1ccc2c(=O)c(-c3ccccc3)coc2c1C | 0.9 (inactive) |
| Cc1nc2c3ccccc3n3c(CCCC(=O)NCc4ccccn4)nnc3n2n1 | 1.15 (inactive) |
| CCCc1nc2c3ccccc3ncn2n1 | -5.5 (active) |
| Cn1cc(NC(=O)N2CCc3ccccc3C2)c2ccccc21 | 0.5 (inactive) |
| CCC1(C)NC(=O)N(NC(=O)c2ccc(S(=O)(=O)N3CCCC3)cc2)C1=O (configuration not stated) | 0.95 (inactive) |
| CCOc1ncccc1C(=O)Nc1ccc2c(c1)OCCO2 | -0.25 (inactive) |

| Structure (SMILES) | z-score |
| --- | --- |
| CNS(=O)(=O)c1ccc2[nH]c(=O)cc(C)c2c1 | 0.45 (inactive) |
| O=c1[nH]nc2ccccn12 | 1 (inactive) |
| Cc1cc(C)c(C)c(OCC(=O)N(Cc2nc(-c3ccccc3)no2)C2CCCCC2)c1 | -0.5 (inactive) |
| CC1CC(C)CN(c2nc3ccccc3c(=O)n2-c2ccc(Cl)cc2)C1 (configuration not stated) | -1.35 (inactive) |
| O=C(Cn1c(=O)oc2cc(S(=O)(=O)NCc3ccccc3)ccc21)NC1CCCC1 | 2.3 (inactive) |
| O=C(c1[nH]nc2c1CCc1ccccc1-2)N1CCCC1 | -0.15 (inactive) |
| CCCN1CCC(NC(=S)Nc2ccc3c(c2)OCO3)CC1 | 1.7 (inactive) |
| Cc1cccc(NC2=NC3CS(=O)(=O)CC3S2)c1 (configuration not stated) | -0.4 (inactive) |
| O=c1c(/C=N\O)coc2ccc(F)cc12 | 1.15 (inactive) |
| COc1cc(CNc2ccc3[nH]c(=O)[nH]c3c2)ccc1OCC(N)=O | 1.6 (inactive) |
| CC(Sc1nc(N)nc(N)n1)C(=O)NC1(C#N)CCCCC1 (configuration not stated) | -0.4 (inactive) |
| Cc1c(C(=O)NCc2ccc(OC(C)C)cc2)oc2ccc3c(c12)C=CC(C)(C)O3 | 0.85 (inactive) |
| Cn1[nH]c2nc3[nH]n(C)c(=O)c3c(-c3ccccc3)c2c1=O | 0.65 (inactive) |
| Cc1ccc(C(=O)C(C)Sc2nnc3ccccn23)cc1 (configuration not stated) | -0.05 (inactive) |
| Cc1cc(C(=O)COC(=O)C2CC2C)c(C)n1-c1cccc(S(=O)(=O)N2CCOCC2)c1 (configuration not stated) | -0.5 (inactive) |
| CO/N=C(/C(=O)N[C@@H]1C(=O)N2C(C(=O)O)=C(CSc3nc(=O)c(O)nn3C)CS[C@H]12)c1csc(N)n1 | -4.8 (active) and -2 (inactive) |
| CS(=O)(=O)Nc1ccccc1C(=O)OCC(=O)NC1CC1 | -0.75 (inactive) |
| CC(=O)Nc1ccc(C(=O)N(C)Cc2cccc(F)c2)cc1 | 1.3 (inactive) |
| S=C1SCN(CCN2CCOCC2)CN1Cc1ccccc1 | -2.95 (active) |
| Cc1ccc(C(C(=O)NCc2ccccc2)N(Cc2ccco2)C(=O)Cn2nnc3ccccc32)cc1 (configuration not stated) | -0.35 (inactive) |
| CN(C(=O)Cn1nc(C(F)(F)F)c2c1CCC2)C1CCCCC1 | -0.25 (inactive) |
| CCc1ccc(CCC(=O)O)cc1 | 0.8 (inactive) |
| CC(CC(=O)OCc1ncc(-c2ccccc2)o1)c1ccccc1 (configuration not stated) | 0.65 (inactive) |
| NS(=O)(=O)c1cc(OCC(F)(F)F)ccc1OCC(F)(F)F | -0.85 (inactive) |
